This is an account of results in PubChem BioAssay (NCI).

Compounds without any hit were thinned out: in the full panel of roughly 79,000, 15% have a hit. Values without a mark were called inactive. Activity calls are given as the source filed them. Rule as the data show it: active = growth inhibition above about 70%; inactive = the rest.

Assay [1] can be described thus: NCI Yeast Anticancer Drug Screen. Data for the rad50 strain (AID 155).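 Also: 0% = growth of vehicle-only cultures of the same strain.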 The settings on record: S. cerevisiae rad50 strain growth inhibition; at 50.0 µM; hits give high values. The method in brief:
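DNA repair mutant yeast, compound exposure, growth read-out; inhibition is taken relative to vehicle.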

Assay [2] can be described thus: NCI Yeast Anticancer Drug Screen. Data for the mec2-1 strain (AID 157). The settings on record: S. cerevisiae mec2-1 strain, at 50.0 µM, hits give high values. The method in brief: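 Yeast mec2-1 mutant treated with compound. Readout: growth inhibition vs vehicle controls.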
The nature of assay [3]: NCI Yeast Anticancer Drug Screen. Data for the sgs1 mgt1 strain (AID 161).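 Also: 0% = growth of cultures given vehicle only.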 The note with it: S. cerevisiae sgs1 mgt1 strain, at 50.0 µM, hits give high values. In a few lines: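 Mutant yeast exposed to compound; growth scored against vehicle-only wells.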
Assay [4] can be described thus: NCI Yeast Anticancer Drug Screen. Data for the cln2 rad14 strain (AID 165).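 Also: 0% = growth equal to vehicle treated cultures.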 The settings on record: S. cerevisiae cln2 rad14 strain, at 50.0 µM, hits give high values. The method in brief:
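cln2 rad14 yeast strain; compound exposure; growth inhibition read vs vehicle controls.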

Assay [5] is described as follows: NCI Yeast Anticancer Drug Screen. Data for the bub3 strain (AID 167). The note with it: S. cerevisiae bub3 mutant strain, at 50.0 µM, hits give high values. In a few lines:
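In this screen, a yeast mutant lacking normal mitotic checkpoint function is challenged with compound. Relative growth versus vehicle gives the inhibition value.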

Assay [6] can be described thus: NCI Yeast Anticancer Drug Screen. Data for the mlh1 rad18 strain (AID 175). The settings on record: S. cerevisiae mlh1 rad18 strain growth inhibition; at 50.0 µM; hits give high values. In a few lines:
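Yeast w/ defined DNA-repair lesions; compound exposure; growth vs vehicle controls → % inhibition.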

Take `Cc1ccc(Cl)cc1NC(=O)C(Br)C(Br)c1ccccc1` (configuration not stated): the growth inhibition in assay [1] is 20.6%; in assay [2] it was -7.7%; in assay [3], 11.9%; in assay [4], 0.85%; in assay [5], -0.1%; in assay [6], 6.2%.

For `Cc1nc2cc(Cl)ccc2s1`, the growth inhibition in assay [1] is 30.5%; in assay [2] it was 2.8%; in assay [3], 22.1%; in assay [4], 18.4%; in assay [5] it was 30.3%; in assay [6] it was 26.2%.

Consider `COc1cccc(/C(Cl)=C(\C=O)c2cccc(OC)c2)c1`, for which the growth inhibition in assay [1] is 12.8%; in assay [2], 19.1%; in assay [3], 2.2%; in assay [4], 10.7%; in assay [5], 34%; in assay [6], -10.1%.

On to `CC(C)C(C)(O)CO` (configuration not stated), for which the growth inhibition is -21.9% in assay [1]; 1.75% in assay [2]; -1.2% in assay [3]; 16.8% in assay [4]; -6.2% in assay [5]; -13.7% in assay [6].

Regarding `COc1ccc(/C=C/c2cc(O)cc(OC3OC(CO)C(O)C(O)C3O)c2)cc1O` (configuration not stated), the growth inhibition in assay [1] is -2.4%; in assay [2], 10.5%; in assay [3], -5.5%; in assay [4], 7.55%; in assay [5] it was 8.7%; in assay [6], 10.8%.

On to `CC1(C)OC2(CC1C1(C)C=CC(=O)O1)CC1(O)C(CCC34CC13C(=O)OC4c1ccoc1)O2` (configuration not stated), for which the growth inhibition was 17% in assay [1]; 4.25% in assay [2]; -10.3% in assay [3]; 24.7% in assay [4]; 14.9% in assay [5]; 16.8% in assay [6].

For `CN(C)C(=O)C1CCC(CC2CCCCC2)CC1` (configuration not stated), the growth inhibition was 99.1% (active) in assay [1]; 99.2% (active) in assay [2]; 99% (active) in assay [3]; 96.3% (active) in assay [4]; 98.3% (active) in assay [5]; 80.9% (active) in assay [6].

For the molecule `C=C1CN=C(Nc2ccc(Cl)cc2)S1`, the growth inhibition in assay [1] is -11.1%; in assay [2], 18.1%; in assay [3], -14.8%; in assay [4] it was 17.2%; in assay [5], 11.5%; in assay [6], -13.7%.

`C/C=C/C(=O)OCCCCCCCCCCCCCCCCCC`: the growth inhibition in assay [1] was 13.7%; in assay [2] it was -23.8%; in assay [3], 11.7%; in assay [4], 8%; in assay [5] it was 15.5%; in assay [6], 21%.

With `N#CC(c1cccs1)C1CCCCC1` (configuration not stated), the growth inhibition in assay [1] was 9.4%; in assay [2], -0.5%; in assay [3], 2.05%; in assay [4] it was -11.8%; in assay [5] it was 2.65%; in assay [6], -1.3%.

Turning to `COc1cc2cnc3c4ccccc4ccc3c2cc1OC`, the growth inhibition was -48.5% in assay [1]; -18.1% in assay [2]; -1.7% in assay [3]; 4.2% in assay [4]; -2.85% in assay [5]; -9.3% in assay [6].

For `CCOCC/C(C(=O)O)=C(\CC)C(=O)O`, the growth inhibition in assay [1] was 9.15%; in assay [2], 2.55%; in assay [3], 0%; in assay [4], 8.7%; in assay [5], -22.8%; in assay [6], 9.05%.

As to `Cc1cc2c(c(=O)o1)C(C)CC(c1c(O)cc(C)oc1=O)O2` (configuration not stated), the growth inhibition was 15.3% in assay [1]; 5.35% in assay [2]; 16.8% in assay [3]; 5.85% in assay [4]; 14.1% in assay [5]; 20.6% in assay [6].

As for `COC(=O)c1c2c(cc3c1CC1(Cc4cc5c(c(C=O)c4C1)CCC5)C3)CCC2` (configuration not stated), the growth inhibition in assay [1] is -50.6%; in assay [2], -23.4%; in assay [3], 8.25%; in assay [4], 1.55%; in assay [5] it was 14.4%; in assay [6] it was 4.8%.

In the case of `CCc1nc(N)nc(N)c1-c1ccc(Cl)c(N=CN(C)C)c1`, the growth inhibition in assay [1] was 31.8%; in assay [2], 23.1%; in assay [3], 26.9%; in assay [4], 29.8%; in assay [5], 16.6%; in assay [6], 51.5%.

Turning to `O=C(C[n+]1ccccc1Cc1ccccc1)c1ccccc1`, the growth inhibition in assay [1] is -6.6%; in assay [2], -4.2%; in assay [3] it was -14%; in assay [4] it was -11.6%; in assay [5], -11.4%; in assay [6] it was -17.9%.

Regarding `CC1(CO)CCCC1NCCNC1CCCC1(C)CO` (configuration not stated), the growth inhibition in assay [1] was 8.6%; in assay [2], -6.7%; in assay [3], 3.35%; in assay [4], 10.3%; in assay [5] it was -27.9%; in assay [6], 15.5%.

For `CS(=O)(=O)OCCN1C(=O)CNC1=O`, the growth inhibition in assay [1] was 4.6%; in assay [2], 8.35%; in assay [3], -9.45%; in assay [4] it was -27.8%; in assay [5] it was 9.55%; in assay [6] it was -2.7%.

As to `CN(C)c1ccccc1C(=O)N/N=C\c1ccc(O)c(O)c1`, the growth inhibition in assay [1] was 17.6%; in assay [2], 14.2%; in assay [3], 19.5%; in assay [4] it was 5.75%; in assay [5], 12.4%; in assay [6], 22.2%.

As to `Cc1ccc(NC(=S)N2CCCC2)cc1`, the growth inhibition is 5.9% in assay [1]; -12.9% in assay [2]; -18.8% in assay [3]; -94.2% in assay [4]; -13.4% in assay [5]; -0.7% in assay [6].

Consider `CC(=O)Nc1ccc([N+](=O)[O-])cc1Cl`, for which the growth inhibition in assay [1] is 27.6%; in assay [2], 16.9%; in assay [3], 16.8%; in assay [4] it was -3.15%; in assay [5] it was 5.1%; in assay [6], 26.4%.

Turning to `C[N+](C)(C)CCOC(=O)C(c1ccccc1)C1(O)CCCC1` (configuration not stated), the growth inhibition in assay [1] is 33.6%; in assay [2], -16.1%; in assay [3], 12.7%; in assay [4], -24.4%; in assay [5] it was -1.7%; in assay [6], 22.3%.

As to `C[N+]1(C)CCC(C(=O)c2ccccc2)CC1`, the growth inhibition in assay [1] is 1.15%; in assay [2], 4.95%; in assay [3], 5.6%; in assay [4], -17.9%; in assay [5] it was 17%; in assay [6], 16.4%.

As to `CC[P+](C)(C)c1ccccc1`, the growth inhibition was 30.9% in assay [1]; -0.8% in assay [2]; 2.1% in assay [3]; 7.55% in assay [4]; 11.7% in assay [5]; 2.75% in assay [6].

In the case of `CCn1c(O)c(C=Nc2ccccc2)s/c1=N/Nc1nc(C)cs1`, the growth inhibition is -45.3% in assay [1]; -55.2% in assay [2]; -25% in assay [3]; -14.1% in assay [4]; -26.7% in assay [5]; -27.5% in assay [6].

Turning to `OC(CNc1ccc(Cl)nn1)c1ccccc1` (configuration not stated), the growth inhibition was -3.35% in assay [1]; -10.3% in assay [2]; 21% in assay [3]; 13.4% in assay [4]; 9.7% in assay [5]; -15.2% in assay [6].

With `Cc1ccnc(-n2c(N)cc(=O)[nH]c2=S)c1`, the growth inhibition in assay [1] was -7.15%; in assay [2], 1.3%; in assay [3], 10.6%; in assay [4] it was -17.4%; in assay [5] it was 27.6%; in assay [6], 5.55%.

Turning to `C[Si](Cn1ccc(=O)n(C[Si](C)(c2ccccc2)c2ccccc2)c1=O)(c1ccccc1)c1ccccc1`, the growth inhibition is -3.7% in assay [1]; -7.65% in assay [2]; -12.3% in assay [3]; -13.9% in assay [4]; -2.4% in assay [5]; 15.2% in assay [6].

For the molecule `Cn1c(=O)c2[nH]c(=S)[nH]c2n(C)c1=O`, the growth inhibition is -5.85% in assay [1]; -20.7% in assay [2]; -3% in assay [3]; 11.1% in assay [4]; -18.2% in assay [5]; -4.75% in assay [6].

Consider `O=C(O)Cn1ccc(=O)c2ccc([N+](=O)[O-])cc21`, for which the growth inhibition in assay [1] was 35.7%; in assay [2], 15.2%; in assay [3], 13.7%; in assay [4] it was 26.9%; in assay [5], 23.8%; in assay [6], -47.5%.

For the molecule `O=C(Nc1nc2ccccc2n1Cc1ccc(Cl)cc1)NC12CC3CC(CC(C3)C1)C2`, the growth inhibition was 15.8% in assay [1]; -6.45% in assay [2]; 7.2% in assay [3]; -30.6% in assay [4]; 27.5% in assay [5]; -18.6% in assay [6].

With `CC1=C(CO)C(=O)O[C@@H]([C@@H](C)[C@H]2CC[C@H]3[C@@H]4C[C@H]5O[C@]56[C@@H](O)C=CC(=O)[C@]6(C)[C@H]4CC[C@]23C)C1`, the growth inhibition is 86.2% (active) in assay [1]; 89.2% (active) in assay [2]; 86.5% (active) in assay [3]; 83.3% (active) in assay [4]; 89.7% (active) in assay [5]; 85% (active) in assay [6].

Regarding `CN(C)/N=C\c1ccc(C(=O)O)cc1`, the growth inhibition was -4.35% in assay [1]; 25.6% in assay [2]; 8.5% in assay [3]; -11.9% in assay [4]; 28.3% in assay [5]; 22.9% in assay [6].

On to `O=P(c1ccccc1)(c1ccccc1)C(O)c1ccncc1` (configuration not stated), for which the growth inhibition was 1.8% in assay [1]; -17.2% in assay [2]; -0.15% in assay [3]; 10.9% in assay [4]; -23% in assay [5]; -10.9% in assay [6].

For the molecule `Cc1ccc2c(c1)[nH]c1ccccc12`, the growth inhibition in assay [1] was 15.3%; in assay [2] it was 13.7%; in assay [3], 26.2%; in assay [4], -14.2%; in assay [5], 22.6%; in assay [6] it was 23.9%.

In the case of `O=[N+]([O-])c1cccc2c1ccc1nonc12`, the growth inhibition in assay [1] is 17.2%; in assay [2], -5.15%; in assay [3] it was 2.55%; in assay [4], -52.1%; in assay [5], -15.8%; in assay [6] it was 20.5%.

As for `CCCCCCCCCSc1nc2ccccc2s1`, the growth inhibition was 12.8% in assay [1]; 6.25% in assay [2]; 18.2% in assay [3]; 5.45% in assay [4]; 14.5% in assay [5]; -10.1% in assay [6].
